Experimental findings from PubChem BioAssay (NCI) are described below.

The panel holds about 83,000 compounds, 20% with a hit somewhere; the sample as a whole holds those more often.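 Percent growth is the endpoint: 0 to 100 indicates growth inhibition (40 means 60% inhibition), 0 means no net growth, and negative values indicate cell death.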 Unmarked numbers belong to inactive results. The source made the active and inactive calls. The calls were made as follows: active = growth percent below 10; inactive = the rest.

Some test systems named below: NCI-H23 lung; NCI-H226 lung; NCI-H322M lung; HOP-62 NSCLC; NCI-H460 lung; HOP-92 NSCLC; NCI-H522 lung; A549/ATCC NSCLC; 786-0 renal; COLO 205 colon.
Holding throughout (assay): NCI-60 one-dose screen, 48 h (100 = growth as untreated, 0 = no growth, -100 = all killed)
What all share (details): 10 µM unless noted

For the compound `CC[N+]1(CC)CC[N+]2(CCCC(C)CC2)CC1` (stereo not given), the growth in the assay on NCI-H23 lung was 102%; in the assay with NCI-H226 lung, 104%; in the assay on NCI-H322M lung it was 106%; in the assay with HOP-62 NSCLC it was 106%; in the assay on NCI-H460 lung, 105%; in the assay on HOP-92 NSCLC, 96.4%. Also, the growth in the assay on NCI-H522 lung is 93.3%; in the assay on A549/ATCC NSCLC, 91.6%; in the assay on 786-0 renal, 99.9%; in the assay with COLO 205 colon it was 113%.

In the case of `[2H]C([2H])([2H])Oc1ccc(F)cc1/C=C/C(=O)/C=C(O)/C=C/c1cc(F)ccc1OC([2H])([2H])[2H]`, the growth with NCI-H23 lung was 88.9%; in the assay with NCI-H226 lung, 105%; in the assay on NCI-H322M lung it was 107%; in the assay on HOP-62 NSCLC it was 91.9%; in the assay with NCI-H460 lung, 88.6%; in the assay on HOP-92 NSCLC it was 99.3%. In addition, the growth with NCI-H522 lung is 74.4%; with A549/ATCC NSCLC, 93.7%; in the assay with 786-0 renal, 99.7%; in the assay on COLO 205 colon, 116%.

As for `COc1ccc(-c2cc(-c3ccccc3)nc(N3CCN(CCNc4ccnc5cc(Cl)ccc45)CC3)n2)cc1`, the growth in the assay on NCI-H23 lung was 14.8%; in the assay with NCI-H226 lung, 67.5%; in the assay on NCI-H322M lung, 88%; in the assay with HOP-62 NSCLC, 94.8%; in the assay on NCI-H460 lung, -68.6% (active); in the assay on HOP-92 NSCLC it was -34.3% (active). The growth in the assay on NCI-H522 lung is 2.04% (active); in the assay with A549/ATCC NSCLC, -16% (active); with 786-0 renal it was -94.6% (active); with COLO 205 colon, -69.1% (active).

Take `CC1=CCC(OC(=O)C(C)(C)CC(O)(C(C)O)C(O)C2(C)C=CC(Cc3ccc(C(C)C)cc3)(C(C)C)CC2)(C(C)C)CC1` (stereo not given): the growth is 95.6% in the assay on NCI-H23 lung; 92.3% in the assay with NCI-H226 lung; 93.7% with NCI-H322M lung; 99.2% with HOP-62 NSCLC; 103% with NCI-H460 lung; 84.9% in the assay with HOP-92 NSCLC. Moreover, the growth in the assay on NCI-H522 lung is 91.2%; in the assay with A549/ATCC NSCLC, 98.5%; in the assay on 786-0 renal it was 99.9%; with COLO 205 colon, 103%.

As for `CCN1CCN(C(=O)[C@]23CC[C@@H](C)[C@H](C)[C@@H]2C2=CC[C@@H]4[C@@]5(C)C/C(=C/c6cccnc6)C(=O)C(C)(C)[C@@H]5CC[C@@]4(C)[C@]2(C)CC3)CC1`, the growth in the assay on NCI-H23 lung is 34.2%; in the assay with NCI-H226 lung it was 47.8%; in the assay with NCI-H322M lung, 65.7%; in the assay on HOP-62 NSCLC, 44.5%; in the assay with NCI-H460 lung it was 7.51% (active); in the assay with HOP-92 NSCLC it was 56.9%. Besides, the growth is 17.7% in the assay with NCI-H522 lung, 32% in the assay on A549/ATCC NSCLC, 42.4% with 786-0 renal and 11.5% in the assay with COLO 205 colon.

Consider `COc1ccc2c(c1)c(-c1nc(-c3c[nH]c4ncccc34)cs1)cn2CCCN1CCOCC1`, for which the growth in the assay on NCI-H23 lung was 56.6%; with NCI-H226 lung it was 45.4%; in the assay with NCI-H322M lung, 42.1%; in the assay on HOP-62 NSCLC, 28.9%; in the assay with NCI-H460 lung, 25.7%; with HOP-92 NSCLC it was 27.9%. Besides, the growth with NCI-H522 lung was 26.3%; in the assay on A549/ATCC NSCLC, 42%; in the assay on 786-0 renal, -24.3% (active); with COLO 205 colon, -38.5% (active).

As to `O=C(/C=C/c1cccc(Cl)c1Cl)Nc1ncc(Cc2ccccc2Cl)s1`, the growth in the assay with NCI-H23 lung was 79.2%; in the assay on NCI-H226 lung, 67.7%; in the assay with NCI-H322M lung, 78.5%; in the assay with HOP-62 NSCLC it was 42.4%; in the assay on NCI-H460 lung it was 33.9%; in the assay with HOP-92 NSCLC it was 61.6%. In addition, the growth in the assay on NCI-H522 lung is 17.5%; in the assay with A549/ATCC NSCLC, 58.2%; with 786-0 renal it was 68.7%; in the assay with COLO 205 colon, 45.4%.

On to `CCN(CC)c1ccc(/C=N/NC(=O)Cc2ccc(Nc3ccnc(C(F)(F)F)c3)cc2)c(O)c1`, for which the growth was 19.1% in the assay on NCI-H23 lung; 19.4% in the assay on NCI-H226 lung; 25.9% in the assay with NCI-H322M lung; 24.5% in the assay on HOP-62 NSCLC; 8.96% (active) with NCI-H460 lung; 54.1% in the assay on HOP-92 NSCLC. The growth with NCI-H522 lung was 33.9%; in the assay on A549/ATCC NSCLC, 23.4%; in the assay with 786-0 renal it was 1.44% (active); with COLO 205 colon, 64.9%.

In the case of `CC(=O)OC[C@]12CC[C@@H]([C@@H](C)c3nnc(-c4ccncc4)o3)[C@@H]1[C@H]1CC[C@@H]3[C@@]4(C)CC[C@H](OC(C)=O)C(C)(C)[C@@H]4CC[C@@]3(C)[C@]1(C)CC2`, the growth with NCI-H23 lung was 82%; in the assay with NCI-H226 lung, 60.6%; in the assay with NCI-H322M lung, 95.9%; in the assay with HOP-62 NSCLC it was 98.4%; in the assay with NCI-H460 lung, 58.6%; with HOP-92 NSCLC, 66.1%. Also, the growth was 76.2% with NCI-H522 lung, 62.5% in the assay with A549/ATCC NSCLC, 80.4% with 786-0 renal and 82.4% in the assay with COLO 205 colon.

Regarding `CCCCCCCC/C=C\CCCCCCCCOc1ccc(CC(=O)NCC[N+]2(C)CCOCC2)cc1`, the growth in the assay with NCI-H23 lung was 78.9%; in the assay on NCI-H226 lung, 71.1%; in the assay with NCI-H322M lung it was 88.1%; with HOP-62 NSCLC, 30.7%; in the assay on NCI-H460 lung it was 54.9%; in the assay with HOP-92 NSCLC it was 66.5%. For the same compound, the growth in the assay with NCI-H522 lung is 69.5%; in the assay with A549/ATCC NSCLC, 88.7%; in the assay with 786-0 renal, 67.7%; in the assay with COLO 205 colon, -14.8% (active).

As to `CSC(SC)=C(C#N)c1nc2ccccc2s1`, the growth was 58.3% with NCI-H23 lung; 59% in the assay on NCI-H226 lung; 79.4% in the assay with NCI-H322M lung; 72.5% in the assay on HOP-62 NSCLC; 57.7% in the assay on NCI-H460 lung; -12.8% (active) with HOP-92 NSCLC. For the same compound, the growth with NCI-H522 lung is 6.27% (active); in the assay on A549/ATCC NSCLC, 74.8%; in the assay on 786-0 renal it was 61.8%; in the assay with COLO 205 colon, 112%.

With `O=C(Nc1ncc(Cc2ccccc2)s1)c1ccc2c(c1)OCCCO2`, the growth was 29.1% in the assay on NCI-H23 lung; 46.2% in the assay on NCI-H226 lung; 45.4% in the assay on NCI-H322M lung; 31.9% in the assay with HOP-62 NSCLC; 15.2% in the assay on NCI-H460 lung; 58.7% in the assay on HOP-92 NSCLC. Further, the growth in the assay with NCI-H522 lung is -4.73% (active); with A549/ATCC NSCLC, 33.5%; with 786-0 renal, 36.3%; in the assay with COLO 205 colon it was 12%.

In the case of `COCCn1cc(-c2csc(-c3c[nH]c4ccc(Br)cc34)n2)c2cccnc21`, the growth in the assay with NCI-H23 lung was 32.3%; in the assay with NCI-H226 lung it was 58%; with NCI-H322M lung it was 59.5%; in the assay on HOP-62 NSCLC it was 45.4%; in the assay on NCI-H460 lung it was 20.7%; in the assay with HOP-92 NSCLC, 2.14% (active). Further, the growth in the assay with NCI-H522 lung was -28.3% (active); in the assay on A549/ATCC NSCLC, 23.1%; with 786-0 renal, -4.75% (active); in the assay with COLO 205 colon, 24.9%.
